# Many of the other results were omitted from the sample, so hits are more common in it than they were.
# HIV RNase H inh-1: inhibitors of HIV-1 reverse transcriptase RNase H; 1.9% of 65,000 active; P04585; inhibition, % at 10 µM; RT-RNase H RNA/DNA duplex cleavage, fluorescence; in the data active = inhibition above about 50%
# HIV RNase H inh-2: confirmation of HIV-1 reverse transcriptase RNase H inhibitors; shares compounds with HIV RNase H inh-1; Recombinant RT RNase H, fluorescent RNA/DNA duplex cleavage; inhibition, % at 10 µM; 39% of 1,000 active; AID 651; in the data active = inhibition above about 48%; inconclusive = no clear call, values can overlap the other calls
# * = called active by the depositor; u = inconclusive.
SMILES,HIV RNase H inh-1,others
Cc1ccc(S(=O)(=O)NC(CC(=O)O)c2ccccc2)cc1 (stereo not drawn),-7,
O=C(CSc1nnc(-c2ccco2)c(-c2ccco2)n1)Nc1ccccc1,87*,HIV RNase H inh-2=37
O=C(Cn1cnc2c(oc3ccccc32)c1=O)NCC1CCCO1 (stereo not drawn),0,
CSc1ccc(C2C(C#N)=C(N)Oc3c2ccc(=O)c2c(C)oc(C)c32)cc1 (stereo not drawn),61*,HIV RNase H inh-2=67*
COc1ccc(N2CCN(Cc3cc(=O)oc4cc(C)c(Cl)cc34)CC2)cc1,33,
O=c1c2ccccc2n2nnnc2n1-c1ccccc1,-14,
CC1(C)Cc2c(c(N3CCOCC3)nc3sc(C(=O)N4CCCCC4)c(N)c23)CO1,72*,HIV RNase H inh-2=41
Cc1cc(C)n(CC(O)CN2c3ccccc3Sc3ccccc32)n1 (stereo not drawn),-5,
CCCCCCn1c(SCCCC)nc2c1c(=O)[nH]c(=O)n2C,-13,
CN(C(=O)COc1cc(=O)n(C)c2ccccc12)c1ccc(Br)cc1,-34,
COC(=O)C1=C(C(=O)c2ccc(C)cc2)C(c2ccc(OC)c(OC)c2)n2nnnc2N1 (stereo not drawn),-3,
Cn1c(=O)[nH]c(=O)c2[nH]c(N(Cc3ccccc3)Cc3ccccc3)nc21,12,
COC(=O)CSc1nnc(CNC(=O)c2cccs2)n1-c1cc(OC)ccc1OC,-4,
Cc1[nH]nc2c1C(c1cn[nH]c1-c1ccc(F)cc1)C(C#N)=C(N)O2 (stereo not drawn),2,
COc1cc(OC)cc(C(C(=O)NCc2ccccc2)N(Cc2ccco2)C(=O)c2ccno2)c1 (stereo not drawn),-6,
O=C(CC1(O)C(=O)Nc2ccc(Br)cc21)c1ccc2c(c1)OCO2 (stereo not drawn),-12,
COc1cc(NS(=O)(=O)c2ccc(NC(=O)COc3ccccc3C)cc2)nc(OC)n1,17,
CCOc1cccc(C=Nc2cc(C)cc(C)c2O)c1O,91*,HIV RNase H inh-2=74*
O=C(CCNS(=O)(=O)c1cccs1)NCc1ccco1,3,
Cc1cc(NC(=O)c2cc(C3CC3)on2)n(-c2ccccc2)n1,-2,
COc1ccc(-c2nnc3sc(COc4ccccc4)nn23)cc1,-2,
CC(C)(C)c1ccc(SCC(N)=O)cc1,-12,
COc1ccc(Nc2nc(C)cc(C)c2C#N)cc1OC,-6,
COc1ccc(N2C(=O)C3CCCN3C2c2ccccc2)cc1Cl (stereo not drawn),-10,
Cc1nn(C)c(C)c1S(=O)(=O)N1CCCC(C(=O)NCC2COc3ccccc3O2)C1 (stereo not drawn),5,
SMILES,HIV RNase H inh-1,others
O=S(=O)(c1ccc2c(c1)OCCO2)N1CCC(n2nnc3cc(F)ccc32)CC1,-2,
O=C1C(Cl)=C(N2CCN(Cc3ccccc3)CC2)C(=O)N1c1ccccc1,85*,HIV RNase H inh-2=-3
CCOC(=O)N1CCN(CC(=O)Nc2ccc(C)c(Br)c2)CC1,-13,
O=C1OCCC1Sc1nc2cc(Cl)ccc2s1 (stereo not drawn),-24,
Cc1nc(N2CCCCC2)c2sc(=S)n(C)c2n1,-11,
CCOC(=O)c1c(NC(=O)c2cc(C3CC3)on2)sc2c1CCCC2,84*,HIV RNase H inh-2=94*
CCOc1cc(N2CCOCC2)c(OCC)cc1NC(=O)COC(=O)CCc1c[nH]c2ccccc12,1,
N#CCCCn1c(-c2ccccc2)noc1=O,-13,
CCc1ccc(N(C(C)=O)C2C=CS(=O)(=O)C2)cc1 (stereo not drawn),4,
Cc1cc(NC(=O)CSc2nc(C(C)C)nc3sc4c(c23)CCCC4)no1,70*,HIV RNase H inh-2=29
Cc1c(C(N)=O)sc(N)c1C(=O)OC(C)C,84*,HIV RNase H inh-2=42
COc1cc(S(=O)(=O)NCCc2ccc3c(c2)OCO3)ccc1-n1cnnn1,-23,
COc1ccccc1-n1c(SCC(=O)N2CCCCC2)nnc1-c1ccccc1O,-11,
COc1ccc(S(=O)(=O)N2CCC(C(=O)NCc3ccccn3)CC2)cc1C,-18,
O=C(c1ccc(Cl)cc1)c1ccccc1C(=O)N1CCOCC1,3,
COc1ccc(N2CSC3=C(C#N)C(c4cccc(OC)c4OC)CC(=O)N3C2)cc1 (stereo not drawn),75*,HIV RNase H inh-2=34
CNC(=O)CC(C(=O)O)c1ccc(OCC(C)C)cc1 (stereo not drawn),-5,
COc1ccc(N(Cc2cc(=O)[nH]c3ccccc23)C(=O)c2ccco2)cc1,9,
CCC1CCCCN1c1nc2c(c(=O)n(C)c(=O)n2C)n1CCSc1nc2ccccc2o1 (stereo not drawn),-9,
CC1Cc2ccccc2N1C(=O)CSc1nnc(CNc2ccccc2)o1 (stereo not drawn),-24,
COc1ccccc1-c1nc2s/c(=C\c3cccs3)c(=O)n2n1,-1,
CC(C)(C)n1nnnc1C(c1cccnc1)N1CCN(C(=O)c2ccco2)CC1 (stereo not drawn),3,
CCOC(=O)C(CC)Sc1nc(-c2ccc(OC)cc2)nc2c1c(=O)n(C)c(=O)n2C (stereo not drawn),9,
Cc1nn(Cc2ccc(Cl)cc2)c(C)c1NC(=O)c1cc(-c2ccco2)on1,-43,
CCOc1ccc(NC2c3ccccc3C(=O)N2Cc2ccco2)cc1 (stereo not drawn),9,
SMILES,HIV RNase H inh-1,others
CCn1c(=O)c(C2=NS(=O)(=O)c3ccccc3N2)c(O)c2ccccc21,3,
CCn1c(=O)cc(SCC(=O)N2CCOCC2)c2ccccc21,-28,
COC(=O)C1(S(=O)(=O)c2ccc(C)cc2)CCOCC1,-5,
CCCCC12CN3CC(C)(CN(C1)C31C(=O)N(C)c3ccc(C)cc31)C2=O (stereo not drawn),4,
COC(=O)c1c(N)sc(C(C)=O)c1C,-23,
CS(=O)(=O)N(CC(=O)NCc1ccco1)c1ccc(Cl)c(C(F)(F)F)c1,-5,
O=C(c1ccco1)N1CCCC(c2nc(-c3ccc(S(=O)(=O)NCc4ccccc4)cc3)no2)C1 (stereo not drawn),-3,
Cc1cc(-c2nn3c(-c4ccccc4)nnc3s2)c2ccccc2n1,82*,HIV RNase H inh-2=63*
COc1cccc(Cn2c(=S)[nH]c3ccc(N4CCOCC4)cc3c2=O)c1,9,
Cc1ccc(NC(=O)CCSc2nnc(-c3ccco3)o2)cc1,7,
CCCCn1c(SCC(=O)Nc2cccc(OC)c2)nc2ccc(N3CCOCC3)cc2c1=O,51*,
COc1ccc2[nH]c(=O)c(CN(Cc3ccc4c(c3)OCO4)C(C)=O)cc2c1,-16,
O=C1CC(N2CCN(Cc3ccccc3)CC2)C(=O)N1c1ccccc1 (stereo not drawn),13,
CCc1nnc(NC(=O)C2CCN(c3nc(C)cc(C)n3)CC2)s1,2,
O=C(NCN1C(=O)C2C3C=CC(C3)C2C1=O)OC1CCCCC1 (stereo not drawn),-5,
O=C(CCCn1c(=O)c2ccccc2n(CC(=O)NCc2ccco2)c1=O)NCc1ccco1,-5,
C/C=C/Cn1c(N2CCCCCC2)nc2c1c(=O)[nH]c(=O)n2C,87*,HIV RNase H inh-2=40
CN1CC(=O)NC1=NC(=O)c1ccc(Cl)c(S(=O)(=O)N2CCCCCC2)c1,1,
O=C(Nc1ccccc1)N1CCC(c2nc(-c3ccc(S(=O)(=O)N4CCOCC4)cc3)no2)CC1,-10,
O=P(O)(CCc1ccncc1)CN1CCCCC1,-3,
Cc1cccc(-n2nc3c(c2NC(=O)CCC2CCCCC2)CS(=O)C3)c1C (stereo not drawn),-1,
CCOC(=O)c1c(-c2ccccc2)csc1NC(=O)c1nn(CC)cc1Br,67*,
CC(C)(C)c1cc(C(c2cccnc2)N2CCN(CCO)CC2)cc(C(C)(C)C)c1O (stereo not drawn),83*,HIV RNase H inh-2=-5
CC1Cc2nc(SCC(=O)NCc3ccco3)n(Cc3ccccc3)c(=O)c2S1 (stereo not drawn),-23,
c1ccc(Cc2nn3c(Cn4nnc5ccccc54)nnc3s2)cc1,74*,HIV RNase H inh-2=68*
SMILES,HIV RNase H inh-1,others
Brc1ccc(-c2cnc(-c3cccs3)o2)cc1,-48,
O=C(Cn1c(=O)oc2cc(S(=O)(=O)N3CCCC3)ccc21)NC1CCCc2ccccc21 (stereo not drawn),65*,HIV RNase H inh-2=76*
c1c2c(cc3sc(N4CCOCC4)nc13)OCO2,72*,HIV RNase H inh-2=62*
CCOC(=O)c1c(NC(=O)c2ccco2)sc2c1CCCCC2,-46,
c1cnn(-c2nc(N3CCOCC3)nc(N3CCOCC3)n2)c1,-15,
O=S(=O)(NCc1cn2ccccc2n1)c1cc(F)ccc1F,-27,
COc1ccc(S(=O)(=O)N(C)CC(=O)N2CCC(C(N)=O)CC2)cc1Cl,-13,

# Screening results from PubChem.
